Reference: PubChem BioAssay
Active and inactive are the calls of the source.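 Rule for the calls: active = inhibition at or above 50% at 10 µM; inactive = inhibition below 50%.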

experiment: inhibitors of Sendai virus-induced IRF3 signaling, primary screen, TLR/RLR signaling modifier project, cell-based, Sendai virus stimulus, luciferase, 10K MLSCN set (AID 602276); settings: HEK293 RL24 IRF3 luciferase reporter, at 10 µM, active compounds read high;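 note: firefly luciferase from ISG56 promoter only with Renilla not read in this screen; 0% = Sendai virus plus DMSO and 100% = medium plus DMSO without virus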

inhibition, inactive:
CN(C)S(=O)(=O)c1ccc(C(=O)N2CCCC2c2nc3ccccc3s2)cc1 (stereo not given) -17.9%, CC1=C(C(=O)OC(C)C)C(C2CC=CCC2)NC(=O)N1 (stereo not given) 0.205%, COc1ccc(OC)c(C2CC(=O)NC(SC)=C2C#N)c1 (stereo not given) 8.75%, CC1(C(=O)NC2CCCCC2)CCC(=O)N1Cc1cccs1 (stereo not given) -11.7%, NC(=O)c1c(NC(=O)Cc2cccs2)sc2c1CCC2 -14.3%, CC(=O)Nc1cccc(NC(=O)C2CCCN2C(=O)Nc2ccc(C)cc2)c1 (stereo not given) -9.54%, COc1ccc2[nH]c(=O)c(CN(CCO)S(=O)(=O)c3ccc4c(c3)OCCO4)cc2c1 9.42%, Cn1c(=O)c2c(nc(NCC3CCCO3)n2C)n(C)c1=O (stereo not given) 6.21%, COc1cccc(-c2csc3nc[nH]c(=O)c23)c1 8.62%, COC(=O)Cn1c2ccccc2c2nc(C)sc21 -14.8%, CCOC(=O)c1ccc(-n2c(C)nc3c(cnn3-c3ccccc3C)c2=O)cc1 -2.92%, Cc1ccc(S(=O)(=O)C2(C(=O)Nc3cccnc3)CC2)cc1 9.66%, CC(=O)N1CCN(S(=O)(=O)c2ccc(S(=O)(=O)NC3CC3)cc2)CC1 18.5%, COc1ccc(CCNc2oc(-c3ccccc3OC)nc2C#N)cc1 -0.337%, COc1ccc(-n2c(Cc3cccn3C)nnc2SCC(=O)Nc2cccc(Cl)c2)cc1 -2.83%, COc1ccc(OC)c(-n2nnnc2SCC(=O)NCc2ccc3c(c2)OCO3)c1 18%, CC1CCc2nn(CC(=O)NCc3ccc(F)cc3)cc2C1 (stereo not given) -0.348%, CC1CN(C2CCCCC2)c2nc3c(c(=O)[nH]c(=O)n3C)n2C1 (stereo not given) 13.1%, Cc1ccc(Nc2nc(Oc3ccc(=O)[nH]n3)nc(N(C)C)n2)cc1 8.86%, O=C(Nc1ccc(F)cc1)N(Cc1ccco1)Cc1cc2cc3c(cc2[nH]c1=O)OCO3 -8.59%, COc1cccc(C(=O)Nc2c(C(N)=O)oc3ccccc23)c1 10.6%, O=C(C1CCCN1S(=O)(=O)c1cccc2cccnc12)N1CCn2c1nc1ccccc12 (stereo not given) 8.59%, O=C(NCCSCc1ccco1)Nc1cccc(Cl)c1 2.33%, CC(=O)Nc1nc2c(c3c1c(=O)oc1ccccc13)CC(C)CC2 (stereo not given) 12.8%, O=c1/c(=C/c2ccco2)sc2nc(-c3ccccc3Br)nn12 16.2%, CCOC(=O)Cn1c(S(=O)(=O)Cc2ccccc2)nc2ccccc21 9.42%, CCn1c(SCC(=O)Nc2ccccc2F)nc2c(c1=O)SC(C)C2 (stereo not given) 3.68%, Nc1cccc2c1C(=O)N(c1ccccc1)C2=O -20.4%, COCCn1c(=O)[nH]c2cc(C(=O)N3CCN(Cc4ccc5c(c4)OCO5)CC3)ccc2c1=O 2.81%, O=C(Cn1nnc(-c2ccc(S(=O)(=O)N3CCCC3)cc2)n1)NCC1CCCO1 (stereo not given) -11.8%, O=C(CN(Cc1ccco1)C(=O)c1cc(=O)[nH]c2ccccc12)Nc1ccccc1Br 16%, c1nc(NCC2(N3CCOCC3)CCCCC2)c2ccsc2n1 -0.86%, CC1CCCN(S(=O)(=O)c2ccc(C(=O)Nc3nnc(-c4ccccc4Cl)o3)cc2)C1 (stereo not given) 22.7%, O=C(OCN1C(=O)c2ccccc2C1=O)c1ccc2c(=O)n3c(nc2c1)CCC3 5.92%, Cc1cc(C)n2nc(SCc3nc4ccccc4[nH]3)nc2n1 -26.2%, Cc1ccc(S(=O)(=O)NCCSc2nnnn2-c2ccc(C(N)=O)cc2)cc1 -0.501%, CC1(C)Cc2c(sc3c2c(=N)n(Cc2ccco2)c(=O)n3Cc2ccccc2)CO1 13.1%, CC1=C(C(=O)NCc2ccccn2)C2(CCC(C)CC2)OC1=O (stereo not given) 12.1%, Cc1nnc(SC(=O)N2c3ccccc3Sc3ccccc32)s1 5.05%, Cc1ccnc(NC(=O)C2CCCN(S(=O)(=O)c3cnc[nH]3)C2)c1 (stereo not given) -13.6%
